Sampled rows, rich in hits. Any-hit rate of the full collection: about 2.7%.
Mcl1 Noxa PPI: Mcl-1/Noxa interaction inhibition; TR-FRET Mcl-1/Noxa peptide binding, 2 h; inhibition, % at 21.7 µM; 220,000 compounds, 1.5% hits; AID 1022;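 active means compounds that cut the protein-peptide binding signal by more than 50% relative to plate controls in a single-dose test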;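 further: His-tagged Mcl-1 with rhodamine Noxa BH3 peptide and terbium anti-His antibody; 0% = Mcl-1 plus Noxa peptide wells and 100% = peptide-only wells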
Target sequence (Q07820 whole entry, looked up): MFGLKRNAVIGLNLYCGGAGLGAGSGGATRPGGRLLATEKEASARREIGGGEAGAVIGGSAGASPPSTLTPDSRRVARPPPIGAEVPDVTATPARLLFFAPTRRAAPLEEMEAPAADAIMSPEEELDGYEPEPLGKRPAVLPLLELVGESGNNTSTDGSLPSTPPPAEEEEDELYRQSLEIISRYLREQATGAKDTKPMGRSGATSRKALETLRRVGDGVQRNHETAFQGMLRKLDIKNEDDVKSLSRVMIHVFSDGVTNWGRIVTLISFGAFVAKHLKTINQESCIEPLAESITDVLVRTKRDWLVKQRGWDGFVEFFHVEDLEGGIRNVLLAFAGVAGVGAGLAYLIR
14-3-3 Bad PPI: disrupts binding of bovine 14-3-3 zeta to phospho-Bad peptide; TR-FRET 14-3-3zeta/Dy647-pBad peptide displacement, 1 h; 220,000 compounds, 0.71% hits; inhibition, % at 21.7 µM; AID 781;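 active means inhibition above about 70%, limit read from the data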;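 further: 0% = full 14-3-3 plus peptide FRET controls and 100% = background without 14-3-3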
Target sequence (P63103 whole entry, looked up): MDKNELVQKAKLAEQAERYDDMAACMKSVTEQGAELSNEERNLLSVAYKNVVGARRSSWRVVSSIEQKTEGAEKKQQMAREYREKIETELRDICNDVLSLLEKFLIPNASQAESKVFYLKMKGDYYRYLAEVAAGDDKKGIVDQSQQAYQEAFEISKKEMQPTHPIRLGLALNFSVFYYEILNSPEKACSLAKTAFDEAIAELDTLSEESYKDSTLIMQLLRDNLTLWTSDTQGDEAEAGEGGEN
Mcl1 Bid PPI: disrupts binding of human Mcl-1 to Bid peptide | Q07820 | TR-FRET Mcl-1/Bid-Dy647 peptide binding, 1536-well | inhibition, % at 21.7 µM | 220,000 compounds, 0.97% hits | AID 1021;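 active means compounds that cut the binding signal by more than half at the single screening dose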;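 further: His-tagged Mcl-1 with europium anti-His antibody binding Bid BH3 peptide; 0% = Mcl-1 plus peptide wells and 100% = peptide-only wells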
Bim-Mcl-1: inhibitors of Bim-Mcl-1 interaction, human; inhibition, % at 10 µM; 190,000 compounds, 0.1% hits; Bead-based flow cytometry, Bim peptide-Mcl-1 binding; Q07820; AID 1009; in the data active means inhibition above about 40%;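 further: 0% = no compound tracer wells and 100% = peptide blocker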
Pf gametocyte: P. falciparum stage V gametocyte viability inhibition; inhibition, % at 10.9 µM; P. falciparum stage V gametocytes, ATP luminescence, 24 h; 150,000 compounds, 0.065% hits; AID 743093;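 active means inhibition above the mean plus 3 SD of compounds within the control limits, set per campaign, cut at about 38% in these data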;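 further: 0% = DMSO wells and 100% = medium only without gametocytes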
eIF4E 4G PPI: eIF4E/eIF4G interaction inhibition in translation initiation; 220,000 compounds, 0.37% hits; inhibition, % at 21.7 µM; P63073+Q04637; TR-FRET eIF4E-eIF4GI(517-606) binding, 2 h;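 active means inhibition above about 30%, limit read from the data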;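 further: 0% = full FRET control wells and 100% = background wells lacking eIF4GI fragment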
* hit, by the source's call; / = not tested or not shown; [ ] = dose if it differs, or a comment.

SMILES	Mcl1 Noxa PPI	14-3-3 Bad PPI	Mcl1 Bid PPI	Bim-Mcl-1	Pf gametocyte	eIF4E 4G PPI
O=c1ccc2cc3c([nH]c4ccc(Br)cc43)oc-2c1O	94*	6	13	24	/	14
CC(C)n1c(=S)[nH]c2scc(-c3cccs3)c2c1=O	73*	1	-17	/	3	42*
CC(C)(C)NC(=O)C1CCC(CNc2c(N3CCCCC3)c(=O)c2=O)CC1 (configuration not stated)	-5	-2	-32	/	1	-6
COc1cnn(-c2ccccc2)c(=O)c1SCc1ccc(Cl)cc1Cl	85*	-7	-48	-5	/	-8
CCN1C(=O)[C@H]2[C@@H](c3ccc(C)cc3)N3C(=O)N(c4cccc(F)c4)C(=O)[C@@]3(C)[C@H]2C1=O	/	/	/	/	15	/
O=C1CCCC(O)=C1Sc1ccccc1C(=O)O	-8	4	-67	1	/	7
COC(=O)c1ccc2c(c1)NC(=O)C1CCCN21 (configuration not stated)	64*	0	-2	-5	/	1
O=c1[nH]c(=O)n(CCc2ccc(F)cc2)c(O)c1C=NCc1ccc2c(c1)OCO2	-21	56	53*	-7	-12	4
COc1ccc(S(=O)(=O)N2CCC(C(=O)NCc3cccc(OC)c3)CC2)cc1	-3	-3	-2	1	/	47*
c1ccc(-c2nc(NCC3CCCO3)c3oc4ccccc4c3n2)cc1 (configuration not stated)	29	70*	17	0	/	2
O=C(Cc1ccc(Cl)cc1)OCc1nnc(-c2ccccc2)o1	6	-13	-19	-4	/	88*
COc1ccccc1Nc1nc2ccccc2n1C	-1	3	-35	-1	/	-4
COC(=O)c1ccccc1NC(=O)COC(=O)c1ccco1	20	8	-12	0	/	0
O=C(CNC(=O)c1ccc(N2C(=O)c3ccccc3C2=O)cc1)OCC(=O)c1ccc(Cl)cc1	-11	-5	7	-5	2	0
O=C(O)C1C2CCC(O2)C1C(=O)Nc1ccccc1Br (configuration not stated)	/	/	/	/	6	/
CCOc1ccc(Nc2ncnc3c2cnn3Cc2ccccc2)cc1	-12	80*	2	0	-6	0
COc1cccc(Nc2nc(-c3sc(NC(=O)c4ccco4)nc3C)cs2)c1	42	50	-50	56*	22	-8
CC1(C)CC(=O)C(C(C#Cc2ccccc2)C2=C(O)CC(C)(C)CC2=O)=C(O)C1	57*	36	8	-5	/	18
C=CCN1C(=O)C2C3CC(=O)C(c4ccccc43)C2C1=O (configuration not stated)	13	5	-30	2	5	-2
CCOC(=O)N1CCN(c2ccc(C(=O)CC)cc2F)CC1	-4	-11	-11	3	/	5
O=C(CSc1nnc(-c2ccncc2)o1)NCc1ccccc1Cl	1	-2	101*	0	-2	4
CCC(C)c1ccc(OCc2ccc(C(=O)OC)o2)cc1 (configuration not stated)	-13	-3	-2	/	3	-4
Cc1ccc(C)c(S(=O)(=O)Nc2cc(SCC(=O)O)c(O)c3ccccc23)c1	79*	84*[fluorescence artefact?]	-16	4	/	34*[fluorescence artefact?]
O=C(COC(=O)CNC(=O)C1CCCCC1)Nc1ccccc1Cl	/	/	/	/	3	/
C#CCCCCCCC#CCN(C)C	36	47	55*	-4	-30	0
SMILES	Mcl1 Noxa PPI	14-3-3 Bad PPI	Mcl1 Bid PPI	Bim-Mcl-1	Pf gametocyte	eIF4E 4G PPI
O=C(Cn1cnc2scc(-c3ccc(Br)cc3)c2c1=O)N1CCOCC1	5	-4	0	-1	/	1
Cc1ccc(-c2nc3cnccn3c2Nc2ccccc2)o1	44	10	-20	-2	/	-1
CCOC(=O)c1ccc(N=Nc2c(C)c(C#N)c(O)[nH]c2=O)cc1	88*	6	-22	-2	-13	11
CCCNC(=O)c1ccc2c(=O)c(O)c(-c3ccc(F)cc3)[nH]c2c1	-72	-4	-101	/	/	98*
O=C1Nc2ccccc2S/C1=C/c1cccs1	-24	1	-65	/	-11	74*
CSCC[C@H](NC(=O)C1CCN(S(=O)(=O)c2ccc(C)cc2)CC1)C(=O)NCc1ccco1	20	5	-11	-4	/	1
C=C(C)C(=O)Nc1cccc(C2=NOC3(C2)C[C@H](C(N)=O)N(C(=O)c2ccccc2C(=O)c2ccccc2)C3)c1 (some centres not stated)	71*	33	-102	/	/	8
Cc1cc(=O)oc2cc(OC(C)C(=O)N3CCOCC3)ccc12 (configuration not stated)	-5	-4	0	-1	-20	0
O=c1ccc2ccc(Oc3ccc(Cl)cc3[N+](=O)[O-])cc2o1	3	5	1	-4	15	1
O=C(/C=C/c1ccc2c(c1)OCO2)Nc1nc2ccc(F)cc2s1	71*	27	61*	/	14	-2
CON(C)c1nc(OCC#N)nc(N(C)C)n1	-1	-4	-4	-4	1	-1
CCn1c2ccccc2c2cc(NC(=O)c3coc(=O)c(Br)c3)ccc21	69*	50	38	/	-9	22
COC(=O)CCSCc1cn2cc(Cl)ccc2n1	16	-1	-18	-3	/	3
Cn1c(C(=O)N2CCC(C(N)=O)CC2)cc2cc(Cl)ccc21	/	/	/	/	6	/
Cc1scc(C(=O)NNC(=O)CCC(=O)O)c1C	11	-8	-5	0	/	-4
Cc1ccc2c(c1)NC(=O)c1cccnc1N2	77*	6	-76	-2	/	12
O=C(O)COc1ccccc1/C=N/Nc1ccc(S(=O)(=O)Nc2ccc(Cl)cc2)cc1[N+](=O)[O-]	73*	21	23	0	13	2
Cc1ccc(C)c(NC(=O)CCC(=O)OC(C(=O)c2ccccc2)c2ccccc2)c1 (configuration not stated)	-2	5	5	-3	/	0
O=C(COC(=O)c1cncc(Br)c1)NCc1ccc(F)cc1	7	-2	-24	0	19	2
CCCCCNC(=O)c1ccc2c(=O)[nH]c3c(C(=O)NCC4CCCO4)sc(=S)n3c2c1 (configuration not stated)	52*	1	-39	4	19	1
COc1cnn(-c2ccc(C)cc2)c(=O)c1SCc1ccccc1	-148	11	-27	-5	/	2
O=[N+]([O-])c1cccc(/C=C/c2nc(C=Nc3ccc4ccccc4c3)c(O)o2)c1	81*	61	66*	2	3	-1
Cc1cc(C)c2nc3sc(C(=O)N4CCOCC4)c(N)c3cc2c1	65*	17	-112	/	-16	0
c1ccc(-n2nnnc2NC2CCCCC2)cc1	20	-7	0	0	-1	-4
COc1ccccc1Nc1nc(-c2sc(NC(=O)c3ccc([N+](=O)[O-])cc3)nc2C)cs1	86*	50	25	3	/	-12

High-throughput results as filed in PubChem BioAssay.
